Test results: PubChem BioAssay AID1224855 (National Center for Advancing Translational Sciences (NCATS), 2016)
Results filed as inconclusive are left out. Activity calls are given as the source filed them. Calls come from the whole dose curve; as a rule, active = well fitted inhibition curve with a large enough effect; inconclusive = small, poorly fitted or top-dose-only effect; inactive = no such curve, though single readings can be large or run the other way.

Test: Confirmation assay for measurement of the activity of small molecule inhibitors on Zika virus induced Caspase-3 activity in human iPSC derived neural progenitor cells (hNPCs)
Details: hNPC ZIKV-induced caspase-3/7, Caspase-Glo luminescence, 6 h; series mostly up to 46.1 µM; activity, negative = inhibition: at the top concentration
Text: National Center for Advancing Translational Sciences [NCATS] Johns Hopkins University School of Medicine Florida State University Assay Overview: Increase in the Caspase-3 activity indicates an activation of apoptosis cell death pathway caused by Zika virus infection in certain types of neuronal cells including human neural progenitor cells (hNPCs), astrocytes, and astrocytoma cell line (SNB-19). This cell-based caspase-3 activity assay measures the increased caspase-3 activity in the human iPSC derived neural progenitor cells (hNPCs) after a 6-hour Zika virus infection with a luminescence readout. A decrease in the luminescence signal in this assay by small molecule treatment indicates an inhibitory effect of that small molecule on the Zika virus induced caspase-3 activity that may correlate with its effect on reduction of Zika virus caused cell death.
Assay Protocol Summary: The medium for hNPCs consists of DMEM/F12, N2 supplement (ThermoFisher, Cat.# 17502048), NEAA (ThermoFisher, Cat. # 11140050), 2 ug/ml heparin, 2 uM cyclopamine, and B27 (ThermoFisher, Cat. # 17504044). A Caspase-Glo 3/7 assay kit (catalog number G8092; Promega, Madison, WI) was used to detect caspase-3 activity induced by Zika virus infection in human cells. The reagent mixture was reconstituted as described in the protocol from the manufacturer. Polystyrene tissue culture treated and PDL coated white plates were obtained from Greiner Bio-One (Monroe, NC). Cells were seeded in 384- or 1536-well assay plates and cultured at 37 C with 5% CO2 for 16 to 20 hours. The typical cell seeding density in the 1536-well plate assay is 350 cells/well in 3 ul medium for hNPCs in tissue culture treated plates. Compounds were added to cells and incubated for one hour before addition of ZIKV solution to cells (2 FFU/cell). After incubation at 37 C with 5% CO2 for 6 hours, the reagent mixture of Caspase-Glo 3/7 assay kit was added to each well, followed by incubation at room temperature for 30 minutes. The luminescence intensity of the assay plates was measured using a ViewLux plate reader (PerkinElmer). Data were normalized by using the cell-containing wells without ZIKV as a negative control (0% induction of caspase 3/7 activity) and wells containing ZIKV infected cells (Caspase-3 activity induced) as a positive control (100% induction of caspase 3 activity). The percentage inhibitions of the increased Caspase-3 activity by small molecule inhibitors were then calculated.

activity, negative = inhibition, inactive:
CN(C)c1cc(NC(=O)CNC(C)(C)C)c(O)c2c1C[C@@H]1C[C@H]3[C@H](N(C)C)C(=O)C(C(N)=O)=C(O)[C@@]3(O)C(=O)C1=C2O -2.46%
Cc1[nH]c(C=C2C(=O)Nc3ccccc32)c(C)c1CCC(=O)O 11.2%
C[C@@H]1CCN(C(=O)CC#N)C[C@H]1N(C)c1ncnc2[nH]ccc12 -11.3%
CC(=C(CCOC(=O)C(C)C)SSC(CCOC(=O)C(C)C)=C(C)N(C=O)Cc1cnc(C)nc1N)N(C=O)Cc1cnc(C)nc1N -2.44%
C[C@@H](O[C@H]1OCCN(Cc2n[nH]c(=O)[nH]2)[C@@H]1c1ccc(F)cc1)c1cc(C(F)(F)F)cc(C(F)(F)F)c1 31.4%
N#CC1(c2ccc(NC(=O)c3cccnc3NCc3ccncc3)cc2)CCCC1 -30.6%
Cc1c(N)c(=O)n(-c2ccccc2)n1C -16.4%
Cc1c(C(=O)O)c(O)cc2c1C(=O)c1c(O)c([C@@H]3O[C@H](CO)[C@@H](O)[C@H](O)[C@H]3O)c(O)c(O)c1C2=O 64.3%
CC=CC[C@@H](C)C(=O)[C@H]1C(=O)N[C@@H](C(C)C)C(=O)N(C)CC(=O)N(C)[C@@H](CC(C)C)C(=O)N[C@@H](C(C)C)C(=O)N(C)[C@@H](CC(C)C)C(=O)N[C@@H](C)C(=O)N[C@H](C)C(=O)N(C)[C@@H](CC(C)C)C(=O)N(C)[C@@H](CC(C)C)C(=O)N(C)[C@@H](C(C)C)C(=O)N1C 33.5%
CC(=O)OC(C)OC(=O)C(C)c1ccc(-c2ccccc2)c(F)c1 (stereo not given) -22.6%
Cc1ccc(C(=O)c2ccc(CC(=O)O)n2C)cc1 -28.4%
COc1cccc2c1C(=O)c1c(O)c3c(c(O)c1C2=O)C[C@@](O)(C(=O)CO)C[C@@H]3O[C@H]1C[C@H](N)[C@H](O[C@@H]2CCCCO2)[C@H](C)O1 -26%
Cc1nc(N)sc1-c1ccnc(Nc2ccc(N3CCOCC3)cc2)n1 -17.9%
N[C@H](CSC(c1ccccc1)(c1ccccc1)c1ccccc1)C(=O)O 6.42%
CO[C@H]1C(=O)[C@]2(C)[C@@H](OC)C[C@H]3OC[C@@]3(OC(C)=O)[C@H]2[C@H](OC(=O)c2ccccc2)[C@]2(O)C[C@H](OC(=O)[C@H](O)[C@@H](NC(=O)OC(C)(C)C)c3ccccc3)C(C)=C1C2(C)C 69.4%
COc1ccc(CC2=NN3C([C@@H](CCc4ccccc4)[C@@H](C)O)=NC(C)C3C(=O)N2)cc1OC (stereo not given in full) 8.66%
CCN1/C(=C/C=C/c2sc3ccccc3[n+]2CC)Sc2ccccc21 77.5% [at 23.8 µM]
O=C(O)Cc1ccc(-c2ccccc2)cc1 -18.7%
CC(C)(C)OC(=O)CN(Cc1ccc(Cl)cc1)Cc1ccc([N+](=O)[O-])s1 38.9% [at 88.3 µM]

Potency, active:
C/C(=N\O)c1ccc(OCC(=O)N2CCCCC2)cc1 7.74 µM
O=C(C=CC=Cc1ccc2c(c1)OCO2)N1CCCCC1 13.8 µM
c1ccc2[nH]c(-c3cscn3)nc2c1 9.75 µM
NC(=O)c1cccc2[nH]c(-c3ccc([C@H]4CCCN4)cc3F)nc12 13.8 µM
Nc1ccc(N=Nc2ccccc2)c(N)n1 15.5 µM
O=C(O)[C@@H](c1ccc(OCc2ccc3ccccc3n2)cc1)C1CCCC1 6.9 µM
COc1cccc(-c2cc(=O)c3ccccc3o2)c1N 4.89 µM
O=C(Nc1ccc([N+](=O)[O-])cc1Cl)c1cc(Cl)ccc1O 1.73 µM
Oc1ccc(/C=C/c2cc(O)cc(O)c2)cc1 6.15 µM
Oc1cc(O)cc(/C=C/c2ccc(O)c(O)c2)c1 4.89 µM
CC(C)Oc1ccc2c(=O)c(-c3ccccc3)coc2c1 6.15 µM
O=S(=O)(O)c1ccc2nc(-c3ccccc3)[nH]c2c1 1.23 µM
O=C(Nc1ccc(OC(F)(F)F)cc1)c1sccc1NCc1ccnc2ccccc12 6.15 µM
Cc1csc(NC(=O)c2sc3nc4c(c(C(F)(F)F)c3c2N)CCC4)n1 15.5 µM
CC(=O)Nc1ccc([C@H](C)C(=O)Nc2ncc(C(C)C)s2)cc1 17.3 µM
CC(=O)Oc1ccccc1C(=O)Nc1ncc([N+](=O)[O-])s1 1 µM
Cc1cccc(/C=C/c2ccccc2)n1 8.69 µM
COc1ccc(C=CC(=O)Nc2ccccc2C(=O)O)cc1OC 17.3 µM
COCCn1c2c([n+](Cc3cnccn3)c1C)C(=O)c1ccccc1C2=O 6.15 µM
O=C(O)CCC(=O)c1ccc(-c2ccccc2)cc1 19.5 µM
O=C(/C=C/c1ccc(O)cc1)c1ccc(O)cc1O 1.73 µM
